PubChem BioAssay (Tox21)
Values joined by “and” are separate entries in the source; they are usually repeats but may differ in a detail not shown here. Equal entries are not always repeated. Results filed as inconclusive are left out. A call without a number means that no potency is given here. A structure can be active in one record and inactive in another. Active and inactive are the calls of the source. Unless noted, the call rests on the fitted dose curve; in most records, active means well fitted curve in the direction sought with a large enough effect in the repeat runs; inconclusive means weak or mixed curves; inactive means no such curve, though single readings can be large; an effect the other way counts as inactive or inconclusive.

Assays:
[1] = qHTS assay to identify small molecule agonists of the peroxisome proliferator-activated receptor delta (PPARd) signaling pathway - cell viability counter screen (AID 743211); further: nearly all actives have a fitted effect of over 55% in size; further: potency means the concentration at half of the fitted maximal effect
Summary of the method: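 qHTS cell viability: PPARd-bla HEK293H; 17 h cpd, 37C; CellTiter-Glo, luminescence at 30 min RT.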

[2] = biological target: Peroxisome proliferator-activated receptor delta (Homo sapiens) (UniProt Q03181); assay: qHTS assay to identify small molecule agonists of the peroxisome proliferator-activated receptor delta (PPARd) signaling pathway (AID 743212; calls by dose curve)
Summary of the method: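 Quantitative high-throughput agonist screen in a HEK293H beta-lactamase reporter line under UAS control. Compounds in DMSO, at 37 C. Fluorescence read after 2 h with FRET substrate at room temperature.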

[3] = biological target: Peroxisome proliferator-activated receptor delta (Homo sapiens) (UniProt Q03181); assay: qHTS assay to identify small molecule antagonists of the peroxisome proliferator-activated receptor delta (PPARd) signaling pathway (AID 743215; active means well fitted inhibition curve with a large enough effect in the signal ratio in the repeat runs, not every such curve was filed as active; the % refers to the signal ratio;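 further: cells stimulated with agonist L165041 at 300 nM final during compound exposure; series mostly up to about 62 µM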)
Summary of the method: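 PPARd UAS-bla HEK293H cells were pre-incubated 5 h at 37 C, then given test compounds in DMSO plus agonist L165041 (300 nM final). After 17 h at 37 C, beta-lactamase FRET substrate was added; fluorescence read after 2 h at room temperature.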

[4] = biological target: Bile acid receptor (Homo sapiens) (UniProt Q96RI1); assay: qHTS assay to identify small molecule antagonists of the farnesoid-X-receptor (FXR) signaling pathway (AID 743217; active means well fitted inhibition curve with a large enough effect in the signal ratio in the repeat runs, not every such curve was filed as active; the % refers to the signal ratio)
Summary of the method: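 FXR-UAS-bla HEK 293T cells pre-incubated 5 h at 37 °C, then exposed to compounds with chenodeoxycholic acid (50 uM final) for 16 h at 37 °C. Beta-lactamase reporter read by LiveBLAzer B/G FRET substrate fluorescence after 2 h at room temperature.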

[5] = qHTS assay to identify small molecule agonists of the farnesoid-X-receptor (FXR) signaling pathway - cell viability counter screen (AID 743218); further: nearly all actives have a fitted effect of over 45% in size; further: potency means the concentration at half of the fitted maximal effect
Summary of the method: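 FXR-UAS-bla HEK 293T cells, plated 5 h at 37 C, were exposed to compounds for 16 h at 37 C. CellTiter-Glo was then added to the same wells as the bla readout; luminescence read after 30 min at room temperature.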

[6] = biological target: Bile acid receptor (Homo sapiens) (UniProt Q96RI1); assay: qHTS assay to identify small molecule agonists of the farnesoid-X-receptor (FXR) signaling pathway (AID 743220; active means well fitted activation curve with a large enough effect in the signal ratio in the repeat runs, not every such curve was filed as active; the % refers to the signal ratio)
Summary of the method: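 Beta-lactamase reporter under UAS control in GeneBLAzer FXR HEK 293T cells (5000/well) measured with LiveBLAzer FRET substrate after 2 h at room temperature. Compound exposure lasted 16 h at 37C.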

[7] = qHTS assay to identify small molecule antagonists of the farnesoid-X-receptor (FXR) signaling pathway - cell viability counter screen (AID 743221; active means well fitted cell-killing curve with a large enough effect in the repeat runs, not every such curve was filed as active; further: nearly all actives have a fitted effect of over 50% in size; further: potency means the concentration at half of the fitted maximal effect)
Summary of the method: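 After a 5 h settling period, FXR-bla HEK 293T cells receive compound and chenodeoxycholic acid (50 uM final) and incubate 16 h at 37 C; CellTiter-Glo luminescence, read after 30 min at room temperature, reports cell viability.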

[8] = qHTS assay to identify small molecule agonists of the vitamin D receptor (VDR) signaling pathway - cell viability counter screen (AID 743224); further: nearly all actives have a fitted effect of over 50% in size; further: potency means the concentration at half of the fitted maximal effect
Summary of the method: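 VDR-bla cells were preincubated 4 h at 37C/5% CO2, then exposed to compounds for 16 h. After the 2 h room-temperature bla FRET read, CellTiter-Glo was added to the same wells and luminescence read after 30 min.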

[9] = qHTS assay to identify small molecule antagonists of the vitamin D receptor (VDR) signaling pathway - cell viability counter screen (AID 743225); further: nearly all actives have a fitted effect of over 50% in size
Summary of the method: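 Parallel cytotoxicity test: VDR-UAS-bla HEK 293T, 3 nM (final) 1-alpha,25-dihydroxyvitamin D3 with test compound, 16 h, 37C. Endpoint is CellTiter-Glo luminescence in the same wells.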

[10] = qHTS assay to identify small molecule agonists of the NFkB signaling pathway (AID 1159509; active means well fitted curve in the direction sought with a large enough effect in the signal ratio in the repeat runs, not every such curve was filed as active; the % refers to the signal ratio; further: series mostly up to about 61 µM)
Summary of the method: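 NFkB-bla ME-180 cells with a beta-lactamase reporter under an NF-kB response element were plated overnight, treated with compounds in DMSO for 5 hr at 37 C, then loaded with FRET substrate for 1.5 hr at room temperature.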

[11] = qHTS assay to identify small molecule agonists of the NFkB signaling pathway - cell viability counter screen (AID 1159515; calls by dose curve; further: series mostly up to about 61 µM; nearly all actives have a fitted effect of over 55% in size)
Summary of the method: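 NFkB-bla ME-180 cells, 2,000/well, were plated overnight at 37 C, 5% CO2, then exposed to compounds in DMSO for 5 hr. After the bla FRET read, CellTiter-Glo was added to the same wells; luminescence was read after 30 min at room temperature.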

[12] = qHTS assay to identify small molecule agonists of the endoplasmic reticulum stress response signaling pathway (AID 1159516; active means well fitted activation curve with a large enough effect in the signal ratio in the repeat runs, not every such curve was filed as active; the % refers to the signal ratio)
Summary of the method: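 CellSensor ESRE-bla HeLa cells, carrying a beta-lactamase reporter driven by the ER stress response element, were plated overnight and exposed to compounds for 5 hr at 37 C. Reporter activity was read as FRET substrate fluorescence after 2 hr at room temperature.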

[13] = qHTS assay to identify small molecule agonists of the endoplasmic reticulum stress response signaling pathway - cell viability counter screen (AID 1159517; calls by dose curve; further: series mostly up to about 61 µM; nearly all actives have a fitted effect of over 50% in size)
Summary of the method: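 Counter-screen wells were identical to the reporter wells. Cells were plated at 1,500 per well and dosed for 5 hr, then read for luminescence 30 min after CellTiter-Glo addition.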

[14] = qHTS assay to identify small molecule antagonists of the retinoid-related orphan receptor gamma (ROR-gamma) signaling pathway - cell viability counter screen (AID 1159520); further: nearly all actives have a fitted effect of over 50% in size
Summary of the method: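 Tet-on ROR gamma CHO cells were given compounds for 2 hr, then doxycycline hyclate at 1 uM final, and incubated 16 hr at 37 C. Viability was measured as ATP content by CellTiter-Glo luminescence.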

[15] = biological target: Nuclear receptor ROR-gamma (Homo sapiens) (UniProt P51449); assay: qHTS assay to identify small molecule antagonists of the retinoid-related orphan receptor gamma (ROR-gamma) signaling pathway (AID 1159521)
Summary of the method: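 Decreased RORE-driven luciferase luminescence indicates antagonism. Tet-on RORγ CHO cells received compound, then 1 uM final doxycycline 2 h later; signal read after 16 h incubation.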

[16] = qHTS assay to identify small molecule agonists of the AP-1 signaling pathway - cell viability counter screen (AID 1159525; calls by dose curve; further: nearly all actives have a fitted effect of over 55% in size)
Summary of the method: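 AP-1-bla ME-180 cells in Opti-MEM with 0.5% dialyzed FBS, compound exposure 5 h at 37 C in 15-point titration. Viability read in the same wells as ATP content by CellTiter-Glo luminescence, normalised to tetra-n-octylammonium bromide and DMSO controls.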

[17] = qHTS assay to identify small molecule agonists of the AP-1 signaling pathway (AID 1159526; calls by dose curve)
[18] = biological target: Vitamin D3 receptor (Homo sapiens) (UniProt P11473); assay: qHTS assay to identify small molecule agonists of the vitamin D receptor (VDR) signaling pathway (AID 743222; calls by dose curve)
Summary of the method: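 VDR-bla cells were plated 4 h at 37C/5% CO2, then exposed to compounds in DMSO for 16 h. After LiveBLAzer B/G FRET substrate addition and 2 h at room temperature, beta-lactamase reporter fluorescence was read.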

[19] = biological target: Vitamin D3 receptor (Homo sapiens) (UniProt P11473); assay: qHTS assay to identify small molecule antagonists of the vitamin D receptor (VDR) signaling pathway (AID 743223; active means well fitted inhibition curve with a large enough effect in the signal ratio in the repeat runs, not every such curve was filed as active; the % refers to the signal ratio)
Summary of the method: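 Reporter line VDR-bla; stimulus 1alpha,25-(OH)2 vitamin D3, 3 nM final; compound co-addition, 16 h 37C/5% CO2; LiveBLAzer B/G substrate 2 h RT; fluorescence intensity.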

[20] = qHTS assay to identify small molecule antagonists of the peroxisome proliferator-activated receptor delta (PPARd) signaling pathway - cell viability counter screen (AID 743213); further: nearly all actives have a fitted effect of over 50% in size
Summary of the method: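 HEK293H PPARd UAS-bla cells, 5 h pre-incubation, compound + L165041 300 nM final, 17 h 37 C; B/G FRET substrate 2 h RT; then CellTiter-Glo 30 min RT, luminescence.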

Sequence of Bile acid receptor (Homo sapiens) (Q96RI1 whole entry, looked up): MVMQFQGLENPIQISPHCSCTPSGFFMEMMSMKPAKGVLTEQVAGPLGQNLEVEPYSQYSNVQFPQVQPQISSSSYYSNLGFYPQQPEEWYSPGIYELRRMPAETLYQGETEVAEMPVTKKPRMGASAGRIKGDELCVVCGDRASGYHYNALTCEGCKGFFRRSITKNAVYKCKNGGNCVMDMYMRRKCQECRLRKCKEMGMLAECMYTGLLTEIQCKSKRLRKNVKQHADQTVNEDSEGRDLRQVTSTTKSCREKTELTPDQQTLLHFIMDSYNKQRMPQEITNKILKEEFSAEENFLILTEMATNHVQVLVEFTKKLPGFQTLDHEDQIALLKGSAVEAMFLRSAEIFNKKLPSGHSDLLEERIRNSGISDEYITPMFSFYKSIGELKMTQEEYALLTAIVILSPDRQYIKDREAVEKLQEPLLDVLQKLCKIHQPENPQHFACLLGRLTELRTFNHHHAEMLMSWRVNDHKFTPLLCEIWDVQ
Sequence of Vitamin D3 receptor (Homo sapiens) (P11473 whole entry, looked up): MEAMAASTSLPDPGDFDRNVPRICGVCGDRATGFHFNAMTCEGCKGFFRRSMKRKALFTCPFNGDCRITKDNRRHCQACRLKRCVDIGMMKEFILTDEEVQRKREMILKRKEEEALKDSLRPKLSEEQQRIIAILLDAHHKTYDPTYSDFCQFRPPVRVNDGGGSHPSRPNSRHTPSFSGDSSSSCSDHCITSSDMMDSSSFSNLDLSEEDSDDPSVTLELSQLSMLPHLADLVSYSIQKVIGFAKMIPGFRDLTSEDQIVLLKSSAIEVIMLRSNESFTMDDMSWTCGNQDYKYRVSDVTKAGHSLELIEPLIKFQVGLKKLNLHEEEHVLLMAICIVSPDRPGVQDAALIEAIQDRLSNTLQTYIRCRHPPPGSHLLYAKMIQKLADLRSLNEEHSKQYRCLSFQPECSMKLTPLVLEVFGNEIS
Sequence of Peroxisome proliferator-activated receptor delta (Homo sapiens) (Q03181 whole entry, looked up): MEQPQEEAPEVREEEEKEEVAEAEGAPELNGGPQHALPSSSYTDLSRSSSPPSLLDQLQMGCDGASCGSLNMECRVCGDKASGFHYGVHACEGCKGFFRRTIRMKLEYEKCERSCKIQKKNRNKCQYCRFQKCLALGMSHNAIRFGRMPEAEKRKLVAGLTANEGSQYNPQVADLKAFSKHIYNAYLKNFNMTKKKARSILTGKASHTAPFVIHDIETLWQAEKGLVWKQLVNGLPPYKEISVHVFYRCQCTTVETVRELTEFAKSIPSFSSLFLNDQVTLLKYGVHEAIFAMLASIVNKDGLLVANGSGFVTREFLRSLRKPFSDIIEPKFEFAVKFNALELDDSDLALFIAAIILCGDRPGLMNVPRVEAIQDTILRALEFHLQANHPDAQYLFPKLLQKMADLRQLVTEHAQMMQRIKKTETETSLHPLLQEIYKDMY

| Compound | Potency [1] | outcome [2] | outcome [3] | outcome [4] | Potency [5] | outcome [6] | Potency [7] | Potency [8] | outcome [9] | outcome [10] | outcome [11] | outcome [12] | outcome [13] | outcome [14] | Potency [15] | outcome [16] | Potency [17] | outcome [18] | outcome [19] | outcome [20] |
| --- | --- | --- | --- | --- | --- | --- | --- | --- | --- | --- | --- | --- | --- | --- | --- | --- | --- | --- | --- | --- |
| CCOC(=O)CC(SP(=O)(OC)OC)C(=O)OCC (configuration not stated) | inactive | inactive | inactive | inactive | inactive | inactive | inactive | inactive | inactive | inactive | inactive | inactive | inactive | inactive | inactive | inactive | inactive |  |  |  |
| CNC(=O)O/N=C/C(C)(C)SC | inactive | inactive | inactive | inactive | inactive | inactive | inactive | inactive | inactive | inactive | inactive | inactive | inactive | inactive | inactive | inactive | inactive |  |  |  |
| O=[N+]([O-])c1cc([As](=O)(O)O)ccc1O | inactive | inactive | inactive |  | inactive |  | inactive | inactive | inactive | inactive | inactive | inactive | inactive | inactive | inactive | inactive | inactive | inactive | inactive |  |
| Cc1cccc(N)c1 | inactive | inactive | inactive |  | inactive |  | inactive | inactive | inactive | inactive | inactive | inactive | inactive | inactive | inactive | inactive | inactive | inactive | inactive |  |
| CC(C)(C)C(=O)CCl | inactive | inactive | inactive |  | inactive |  | inactive | inactive | inactive | inactive | inactive | inactive | inactive | inactive | inactive | inactive | inactive | inactive | inactive |  |
| CN(C)C(=O)Nc1cccc(C(F)(F)F)c1 | inactive | inactive | inactive |  | inactive |  | inactive | inactive | inactive | inactive | inactive | inactive | inactive | inactive | inactive | inactive | inactive | inactive | inactive |  |
| CCCCC(CC)C(=O)Cl (configuration not stated) | inactive | inactive | inactive | inactive | inactive | inactive | inactive | inactive | inactive | inactive | inactive | inactive | inactive | inactive | inactive | inactive | inactive |  |  |  |
| ClC(Cl)c1ccccc1 | inactive | inactive | inactive |  | inactive |  | inactive | inactive | inactive | inactive | inactive | inactive | inactive | inactive | inactive | inactive | inactive | inactive | inactive |  |
| Nc1ncc([N+](=O)[O-])s1 | inactive | inactive | inactive | inactive | inactive | inactive | inactive | inactive | inactive | inactive | inactive | inactive | inactive | inactive | inactive | inactive | inactive | inactive | inactive |  |
| CN(C)NC(=O)CCC(=O)O | inactive | inactive | inactive |  | inactive |  | inactive | inactive | inactive | inactive | inactive | inactive | inactive | inactive | inactive | inactive | inactive | inactive | inactive |  |
| Nc1cc(Cl)cc(Cl)c1 | inactive | inactive | inactive | inactive | inactive | inactive | inactive | inactive | inactive | inactive | inactive | inactive | inactive | inactive | inactive | inactive | inactive | inactive | inactive |  |
| COc1nc(NC(C)C)nc(NC(C)C)n1 | inactive | inactive | inactive | inactive | inactive | inactive | inactive | inactive | inactive | inactive | inactive | inactive | inactive | inactive | inactive | inactive | inactive | inactive | inactive |  |
| CC(C)CCCCCCOC(=O)c1ccccc1C(=O)OCCCCCCC(C)C | inactive | inactive | inactive | inactive | inactive | inactive | inactive | inactive | inactive | inactive | inactive | inactive | inactive | inactive |  | inactive | inactive | inactive | inactive |  |
| CCOP(=S)(OCC)Oc1cc(C)nc(C(C)C)n1 | inactive and 54.9 µM (active) | inactive | inactive |  | inactive and 49 µM (active) |  | inactive and 43.6 µM (active) | inactive and 24.5 µM (active) | inactive | inactive | inactive | inactive | inactive | inactive | inactive | inactive | inactive |  |  |  |
| OCCCCO | inactive |  |  | inactive | inactive | inactive | inactive | inactive | inactive | inactive | inactive | inactive | inactive | inactive | inactive | inactive | inactive | inactive | inactive |  |
| N#Cc1ccccn1 | inactive |  |  |  | inactive |  | inactive | inactive | inactive | inactive | inactive | inactive | inactive | inactive | inactive | inactive | inactive |  |  | inactive |
| Nc1ccc(N)cc1 | inactive |  |  | inactive | inactive | inactive | inactive | inactive | inactive | inactive | inactive | inactive | inactive | inactive | inactive | inactive | inactive | inactive | inactive | inactive |
